“And” between values parts separate entries of the source, which are not always exact repeats. Equal entries are not always repeated. Out of some 350,000 compounds screened, about 1,600 (0.46%) were called active.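 The calls were made as follows: active = every replicate reaching a set inhibition limit, whatever the replicate mean (cut at about 25% in these data); inconclusive = mean inhibition reaches that limit but some replicates miss it; inactive = the rest.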 The sample as a whole holds a higher share of actives than the screen did.
These molecules were tested against Protein AF-9 (Homo sapiens) (UniProt P42568) (assay: MLL-AF4/AF9 protein interaction blockers – biochemical, AlphaScreen, biotin-AF4 peptide, FLAG-AF9, single point, primary screen (AID 651704;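 also: 0% = plate neutral control median and 100% = total signal loss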)). Settings: biotin-AF4 peptide binding to FLAG-AF9, at 10 µM, hits give high values.
Chain of Protein AF-9 (Homo sapiens) (P42568 whole entry, looked up): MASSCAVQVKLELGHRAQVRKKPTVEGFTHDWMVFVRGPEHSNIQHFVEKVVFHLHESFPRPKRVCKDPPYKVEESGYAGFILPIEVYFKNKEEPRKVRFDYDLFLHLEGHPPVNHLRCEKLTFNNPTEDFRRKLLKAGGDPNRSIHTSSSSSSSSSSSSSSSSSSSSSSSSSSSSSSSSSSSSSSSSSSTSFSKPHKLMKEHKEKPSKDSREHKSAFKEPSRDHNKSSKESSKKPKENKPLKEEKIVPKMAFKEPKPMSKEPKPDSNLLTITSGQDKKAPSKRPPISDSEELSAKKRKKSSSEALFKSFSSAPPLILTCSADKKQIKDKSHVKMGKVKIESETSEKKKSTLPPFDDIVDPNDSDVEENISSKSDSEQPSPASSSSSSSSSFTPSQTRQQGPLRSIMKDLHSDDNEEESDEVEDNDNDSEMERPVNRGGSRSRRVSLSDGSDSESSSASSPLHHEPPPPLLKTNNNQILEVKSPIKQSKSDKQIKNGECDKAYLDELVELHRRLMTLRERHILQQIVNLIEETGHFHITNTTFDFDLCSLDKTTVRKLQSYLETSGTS

SMILES	inhibition
N#C[C@@H]1[C@H](c2ccccc2C2=CCCCC2)[C@@H](CO)N1S(=O)(=O)c1cccc(F)c1	-2.55% (inactive)
CCOC(=O)c1[nH]ncc1CN1CCCC(C(=O)c2ccc(OC)cc2C)C1 (configuration not stated)	-1.02% (inactive)
O=C(C[C@@H]1CC[C@H](NC(=O)c2ccncc2)[C@@H](CO)O1)Nc1ccc(-c2ccccc2)cc1	-2.25% (inactive)
O=C(Nc1ccccc1)C1CCN(C(=O)c2ccc(Br)cc2)CC1	-2.26% (inactive)
COc1cc2c(cc1NC(=O)COC(=O)/C=C/c1ccccc1)oc1ccccc12	30.3% (active)
CCCNC(=O)N1C[C@H](C)[C@@H](OC)CN(C)C(=O)c2ccc(NC(=O)CC)cc2OC[C@@H]1C	-2.2% (inactive)
CNC(=O)CN1C(=O)NC(c2ccccc2)(c2ccccc2)C1=O	0.637% (inactive)
COc1ccc(NS(=O)(=O)c2cc(NC(=O)C3CCCCC3)ccc2N2CCOCC2)cc1	1.75% (inactive)
O=C1CC[C@@H]2CC3(C[C@@H]4CCN1[C@H]24)Nc1cc([N+](=O)[O-])ccc1NC3=NC1CCCCC1 (some centres not stated)	5.39% (inactive)
COc1ccc2[nH]c3c(C)c4cc[n+](C)cc4c(C)c3c2c1	57.7% (active)
C/C(=N/NS(=O)(=O)c1ccccc1)c1ccc(NC(=O)C(F)(F)F)cc1	1.28% (inactive)
CCC(=O)N1CC2(C1)CN(Cc1cc(F)ccc1F)[C@@H](CO)c1[nH]c3cc(OC)ccc3c12	-4.95% (inactive)
CN(Cc1c(F)cccc1Cl)C(=O)CNC(=O)c1ccc2c(c1)OCO2	34.1% (active)
CN(C)CCNC(=O)c1ccc(-c2cn3c(-c4ccc(Oc5ccccc5)cc4)cnc3cn2)cc1	34.2% (active)
CC(C)CC(CO)N1CCN(C(=O)c2ccc(Cl)cc2Cl)CCC1=O (configuration not stated)	38.9% (active)
NC(=O)CSc1nnc(NC(=O)c2ccc3ccccc3c2)s1	-1.88% (inactive)
COc1ccc2c3c([nH]c2c1)[C@H](CO)N(C(=O)Nc1ccc(F)cc1)CC31CCN(CC2CCOCC2)CC1	11% (inactive)
COc1ccc(OCC(=O)Nc2ccc(N3CCC(C)CC3)cc2)cc1	1.34% (inactive)
CCS(=O)(=O)N1CCC(N2CCN(c3ccccc3)CC2)CC1	-4.72% (inactive)
COc1ccc2c(c1)c(=Cc1ccc(N(C)C)cc1)c1cc(-c3ccccc3)[n+](C)n12	67.9% (active)
COc1ccccc1NC(=O)Nc1nc(CC(=O)Nc2ccccc2F)cs1	0.499% (inactive)
CCCN1[C@@H]2c3ccc(-c4ccccc4)c(=O)n3C[C@@H]2[C@@H](CO)[C@@H]1C(=O)N(C)C	-2.05% (inactive)

SMILES	inhibition
Cc1cc(Nc2ccc(N3CCOCC3)cc2)c2cccc(C)c2n1	7.78% (inactive)
COc1ccc(C#Cc2ccc([C@H]3[C@H]4CN(C(=O)c5ccncc5)CC(=O)N4[C@H]3CO)cc2)cc1	-4.11% (inactive)
Cc1ccc(NC(=O)c2ccco2)cc1	2.52% (inactive)
O=C(NCCc1ccc(C(F)(F)F)cc1)c1ccc2c(c1)OCO2	-0.679% (inactive)
CCOc1cc(N2CCOCC2)c(OCC)cc1NC(=O)COc1cccc(Cl)c1	3.04% (inactive)
O=C(Cc1cccnc1)N1CC(=O)N2[C@@H](CO)[C@@H](c3ccc(C#CC4CCCC4)cc3)[C@@H]2C1	0.34% (inactive)
C[C@@H]1CN([C@H](C)CO)C(=O)c2c(c3ccccc3n2C)-c2ccccc2CO[C@H]1CN(C)Cc1ccc(F)cc1	-2.73% (inactive)
Cc1noc(C)c1S(=O)(=O)N(C)C[C@@H]1OCCCC[C@H](C)Oc2ccc(NC(=O)NC(C)C)cc2C(=O)N([C@H](C)CO)C[C@@H]1C	1.67% (inactive)
COc1ccc2c3c(n(C)c2c1)[C@@H](CO)N(Cc1ccccc1F)CC31CCN(C(=O)C2CCOCC2)CC1	1.15% (inactive)
N#Cc1ccc(-c2ccc(C3[C@@H]4CN(S(=O)(=O)c5ccccc5F)C[C@H]3N4)cc2)cc1 (some centres not stated)	-2.55% (inactive) and -2.34% (inactive)
COc1ccccc1-c1cnc2c(c1)C(=O)N([C@H](C)CO)C[C@H](C)[C@@H](CN(C)CC1CCOCC1)O2	-1.31% (inactive)
COc1ccccc1NC(=O)N1CCCCN2[C@H](CO)[C@H](c3ccc(C#CC4CC4)cc3)[C@@H]2C1	6.56% (inactive)
CSC(=S)N/N=C/c1c[nH]c2ccccc12	33.1% (active)
Cc1cc(C)nc(N/N=C/c2c(CO)cnc(C)c2O)n1	-5.08% (inactive)
C[C@@H]1CN([C@@H](C)CO)C(=O)c2cc(N(C)C)ccc2O[C@@H](C)CCCCO[C@H]1CN(C)Cc1ccncc1	-1.22% (inactive)
CN1C(=O)c2cc(NC(=O)C3CCCC3)ccc2OC[C@@H]2O[C@@H](CC(=O)NCCc3ccncc3)CC[C@@H]21	1.93% (inactive)
COc1ccc2c3c(n(C)c2c1)[C@@H](CO)N(C(=O)CN1CCOCC1)CC31CN(C(=O)CC2CC2)C1	0.071% (inactive)
CCN(CC(=O)Nc1ccc(NC(C)=O)cc1)C(=O)C1CC(=O)N(c2ccc3c(c2)OCCO3)C1 (configuration not stated)	28% (active)
C[n+]1ccc(/C=C/c2c[nH]c3ccccc23)cc1	11.9% (inactive)
O=C(Nc1ccccc1)N1CC(=O)N2[C@@H](CO)[C@H](c3ccc(C#CC4CCCC4)cc3)[C@@H]2C1	7.61% (inactive)
COc1ccc(-c2ccc3[nH]c4c(c3c2)CCN2C[C@H]3[C@H](C)ON(C)[C@H]3C[C@@H]42)cc1	27.4% (active)
C=CCOC(=O)[C@H]1[C@@H]2C(=O)O[C@@H](c3ccccc3)[C@@H](c3ccccc3)N2[C@@H](c2ccc(OCCOC(=O)[C@H]3C[C@H]4C(=O)NCC(=O)N4[C@H]3c3ccc(O)cc3)cc2)[C@]12C(=O)Nc1ccccc12	0.736% (inactive)

SMILES	inhibition
CN(C)c1ccc(C2N(C)C(=O)c3ccccc3N2C)cc1 (configuration not stated)	2.23% (inactive)
C/C(=N\NC(=O)c1ccccc1F)c1ccccn1	-1.33% (inactive)
CC=Cc1ccc2n(c1=O)C[C@H]1[C@H](CO)[C@@H](C(=O)NC3CCCC3)[C@@H]2N1C(=O)c1cnccn1 (mixture of isomers)	-3.71% (inactive)
O=C(CC1CC1)N[C@@H]1C[C@@H]2O[C@H](CO)CC[C@@H]2O[C@@H]1CCc1ccc(C#Cc2ccccc2)cc1	-5.03% (inactive)
CCN(CC)CCOc1ccc2c(c1)C(=NNC(=O)c1ccccn1)c1cc(OCCN(CC)CC)ccc1-2	56.9% (active)
O=C([C@H]1N[C@H]2c3ccc(-c4ccccc4)c(=O)n3C[C@H]2[C@@H]1CO)N1CCOCC1	-1.96% (inactive)
CN(C)C(=O)c1cccc(-c2ccc3c(c2)[C@H]2[C@H](CCN2S(=O)(=O)c2cn(C)cn2)[C@@H](CO)N3)c1	-3.61% (inactive)
N#C[C@@H]1[C@H](c2ccccc2-c2cccc(F)c2)[C@@H](CO)N1C(=O)C1CCCC1	-0.992% (inactive)
CN(Cc1ccccc1F)c1cc2c(c3c1ccn3C)C1CCC2O1 (configuration not stated)	28.6% (active)
CC(C)(C)[S@](=O)N1Cc2cc(C(=O)N[C@@H]3CCN(Cc4ccccc4)C3)nc(-c3cccc(-c4ccncc4)c3)c2[C@@H]1CCO	4.53% (inactive)
CCNC(=O)C[C@@H]1CC[C@@H]2[C@H](COC[C@H](O)CN2S(=O)(=O)c2ccc(Oc3ccccc3)cc2)O1	-1.5% (inactive)
Cn1cnc(S(=O)(=O)NC[C@@H]2CC[C@@H]3[C@@H](CN3Cc3nccs3)O2)c1	-5.79% (inactive)
COc1cccc(S(=O)(=O)Nc2ccc3c(c2)[C@H]2C[C@H](CC(=O)N4CCCCC4)O[C@@H](CO)[C@H]2O3)c1	0.52% (inactive)
COC(=O)c1c(C)oc(C)c1S(=O)(=O)Nc1ccc(C(C)C)cc1	0.192% (inactive)
C#CCOCCOCCOCCNc1nc(N2CCN(C(=O)[C@H](CCCN=C(N)N)n3cc(C(N)[C@@H](C)CC)nn3)CC2)nc(N2CCN(C(=O)[C@H](CO)n3cc([C@@H](N)C(C)C)nn3)CC2)n1 (some centres not stated)	29.3% (active)
COC(=O)c1cc(S(=O)(=O)NCC2CCN(Cc3ccc(Cl)cc3)CC2)cn1C	5.58% (inactive)
C[C@@H]1CCCCO[C@H](CN(C)Cc2ccc(C(F)(F)F)cc2)[C@H](C)CN([C@@H](C)CO)C(=O)c2cc(N(C)C)ccc2O1	29.4% (active)
CN1CCN(CCNC(=O)Nc2ccc([N+](=O)[O-])cc2)CC1	-2.1% (inactive)
O=S(=O)(NC1CCCCC1N1CCN(c2ccccc2F)CC1)c1ccccc1 (configuration not stated)	5.55% (inactive)
O=S(=O)(NC1CCCCC1N1CCC(O)CC1)c1ccc(Cl)cc1 (configuration not stated)	3.3% (inactive)
C[C@@H]1CN([C@@H](C)CO)C(=O)CCCn2cc(nn2)CO[C@H]1CN(C)Cc1ccc(C(=O)O)cc1	-0.624% (inactive)
CCOC(=O)c1ccc(NC(=O)C2CC(=O)N(c3ccc4c(c3)OCCO4)C2)cc1 (configuration not stated)	-0.164% (inactive)

SMILES	inhibition
O=C(c1ccc(F)cc1)n1cc(C(=S)N2CCOCC2)c2ccccc21	9.22% (inactive)
Cc1c(C)n(Cc2ccc(Cl)cc2)c2ccc(C(=O)NCCCN3CCOCC3)cc12	26.6% (active)
C[C@H](CO)N1C[C@H](C)[C@H](CN(C)CC2CCCCC2)OCCCC[C@H](C)Oc2ccc(NC(=O)c3ccncc3)cc2C1=O	-4.16% (inactive)
CC(=O)c1c(N2CCOCC2)nc(=S)n(-c2cc(C)ccc2C)c1C	11.8% (inactive)
C[C@@H]1CN([C@@H](C)CO)C(=O)c2cc(-c3ccc(F)cc3)cnc2O[C@@H]1CN(C)Cc1ccc(C(=O)O)cc1	-2.45% (inactive)
CC(=O)c1ccc(OCC(O)CN2CCN(S(=O)(=O)c3cccc(Br)c3)CC2)cc1 (configuration not stated)	0.541% (inactive)
Cc1cccc(OCC(O)CN2CCN(S(=O)(=O)c3ccc(C)cc3C)CC2)c1 (configuration not stated)	35.7% (active)
Cc1noc(C)c1COc1ccc(C(=O)NCCOc2ccccc2)cc1	-1.51% (inactive)
C[C@@H]1CN([C@H](C)CO)C(=O)c2c(c3ccccc3n2C)-c2ccccc2CO[C@@H]1CN(C)Cc1ccc(F)cc1	0.52% (inactive)
C[C@H]1CN([C@@H](C)CO)C(=O)c2c(c3ccccc3n2C)-c2ccccc2CO[C@H]1CN(C)Cc1ccc2c(c1)OCO2	1.72% (inactive)
CO[C@@H]1CN(C)C(=O)c2ccc(NS(C)(=O)=O)cc2OC[C@H](C)NC[C@H]1C	-2.11% (inactive)
COc1cccc(S(=O)(=O)Nc2ccc3c(c2)[C@H]2C[C@H](CC(=O)O)O[C@H](CO)[C@H]2O3)c1	-1.01% (inactive)
COc1ccc2c3c([nH]c2c1)[C@H](CO)N(Cc1cccc(F)c1)CC31CCN(Cc2ccccn2)CC1	6.18% (inactive)
O=C(c1cccc(F)c1)N1CC[C@@H]2[C@H](CO)Nc3ccc(C#Cc4ccccc4)cc3[C@@H]21	-0.355% (inactive)
CC(C)C[C@@H](COCc1ccc(Cl)cc1)N1CCN(C(=O)c2ccc(Cl)cc2Cl)CCC1=O	1.49% (inactive)
COCC(=O)Nc1ccc2c(c1)OC[C@@H](C)N(Cc1cocn1)C[C@@H](C)[C@@H](OC)CN(C)C2=O	-2.07% (inactive)
CCCNC(=O)N1CCC2(CC1)CN(Cc1ccccc1)[C@H](CO)c1[nH]c3cc(OC)ccc3c12	1.99% (inactive)
COc1cccc(C2c3[nH]c4ccccc4c3CCN2Cc2cccc(C)n2)c1 (configuration not stated)	16.4% (inactive)
COc1ccccc1-c1cc(NC(C)=O)c2ncc(-c3ccc(F)cc3)n2c1	-6.86% (inactive)
O=C(N/N=C/c1sc(N2CCCCC2)nc1-c1cccs1)c1cccnc1	26.1% (active)
CO[C@@H]1CN(C)C(=O)c2ccc(NC(=O)NC(C)C)cc2OC[C@@H](C)N(C)C[C@H]1C	-3.29% (inactive)
